Compound activity (PubChem)
An excerpt weighted towards active compounds, which were near 19% of everything screened.
Pf growth 48h: inhibits P. falciparum growth in the first generation, 48 h; Potency, µM (top dose mostly 28.7 µM), hits mostly inhibitors; 310,000 compounds, 5.9% hits; P. falciparum luciferase growth in erythrocytes, 48 h
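Luminescence readout; reporter = integrated firefly luciferase in P. falciparum. RBC culture at 2% hematocrit, 0.1% parasitemia final, 37 C/5% CO2; decreased signal taken as growth inhibition.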
Shiga inhibitor: inhibitors of Shiga toxin in Vero cells; Vero cells, Shiga toxin protein synthesis inhibition reporter; inhibition, % at 38.7 µM; 290,000 compounds, 9.2% hits; in the data active = inhibition mostly above about 28%, no sharp cut-off; inactive = mostly below about 43%
AMA1 RON2 block: AMA1-RON2 (P. falciparum) interaction inhibition. AlphaScreen AMA1-biotinylated RON2 peptide binding. Potency, µM (top dose mostly 58.2 µM), actives largely listed as inhibitors. 360,000 compounds, 0.2% hits. AID 720542; note: nearly all actives have a fitted effect of over 45% in size
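AMA1 (3D7) with his tag at 25 nM final met compounds first, then biotinylated RON2 peptide at 25 nM; detection used donor plus acceptor beads, 10 µg/mL apiece, read by AlphaScreen after 30 min at room temperature.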
Cycloheximide cs: affects cycloheximide protein synthesis inhibition readout, counter-screen; 300,000 compounds, 12% hits; cell reporter, cycloheximide protein synthesis inhibition counterscreen; max response, %; in the data active = max response mostly above about 13%, no sharp cut-off; inactive = mostly below about 14%; note: read at 38.3 µM for the half of the compounds with a filed dose
SARS PLP yeast: inhibitors of SARS-CoV papain-like protease in yeast; S. cerevisiae expressing SARS-CoV PLpro, growth rescue; AID 485353; Potency, µM (series often up to 32.9 µM), most hits filed as activators; 330,000 compounds, 0.19% hits; calls by dose curve; note: nearly all actives have a fitted effect of over 55% in size
Pf growth 96h: inhibits malaria parasite growth, 96 h; AID 504834; 320,000 compounds, 6.9% hits; P. falciparum luciferase reporter growth, 96 h; Potency, µM (titrated, usually from 28.7 µM), most hits filed as inhibitors
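Luminescence readout: decreased luciferase signal marks inhibited growth of reporter-expressing P. falciparum in infected red cells (2% hematocrit, 0.05% parasitemia final), exposed to compound two generations (96 h, 37 C, 5% CO2).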
Of the large screens only hits and unclear results are named; the others gave an inactive call. Unless noted, calls come from the whole dose curve; as a rule, active = well fitted curve in the direction sought with a large enough effect; inconclusive = small, poorly fitted or top-dose-only effect, or another doubt; inactive = no such curve, though single readings can be large; an effect the other way counts as inactive or inconclusive.

Cc1ccc(C)c(NC(=O)Nc2ccc3c(c2)OCO3)c1	Shiga inhibitor 55.5, Cycloheximide cs 47.3
CC(=O)CC(=O)Nc1ccc(Cl)cn1	Pf growth 96h inconclusive
CC(=O)Nc1cccc(C(=O)OCC(=O)N2CCC(c3ccccc3)=N2)c1	none (no result: Shiga inhibitor, Cycloheximide cs)
COc1ccc(N=C2NC(=O)/C(=C/c3ccco3)S2)cc1	Pf growth 48h inconclusive, Cycloheximide cs 36, Pf growth 96h 9.3µM
O=C(Nc1c2c(nn1-c1ccccc1)CS(=O)C2)c1ccc(Br)o1 (centres undefined)	SARS PLP yeast inconclusive
CCN1CCN(CC(=O)Nc2nc3ccccc3s2)CC1	none
CCN(CC)C(=O)NC1CC(=O)N(c2ccc(OC)cc2)C1 (centres undefined)	none
C#Cc1ccc([C@@H]2C=C(C(=O)NCc3ccccc3)O[C@H](OCc3ccc(CO)cc3)C2)cc1	Pf growth 48h inconclusive, Pf growth 96h inconclusive
Cc1ccc(S(=O)(=O)N(C)C)cc1NC(=O)COC(=O)CCC(=O)c1cccs1	none
Cc1ccc(S(=O)(=O)N(C)c2c(C)ccc(S(=O)(=O)NC(C)(C)C)c2C)cc1	Pf growth 48h inconclusive
COc1ccccc1C(=O)NCC(=O)NNC(=O)c1cccs1	none (no result: Pf growth 48h, Shiga inhibitor, Cycloheximide cs, Pf growth 96h)
O=C(NNc1nc2ccccc2s1)C1CC1	none
COc1cccc(CNC(=O)N[C@@H](C)C(=O)O)c1	none
Cn1c(=O)c2ncn(CC(=O)N/N=C/c3ccco3)c2n(C)c1=O	Pf growth 96h 5.86µM
CCN1CCN(C(=O)c2cc3c(s2)-c2c(C)cccc2OC3)CC1	Shiga inhibitor 34, Cycloheximide cs 29
CCN(CC)CCC(c1cc(OC)c(OC)c(OC)c1)c1c(OC)cc(OC)c2c(C)cc(=O)oc12 (centres undefined)	Pf growth 48h 9.28µM, Pf growth 96h inconclusive
CCOC(=O)[C@H]1[C@H]2COc3ccc(OC)cc3[C@@H]2N2C(=O)CN(C)C(=O)[C@@]12C	SARS PLP yeast inconclusive, Pf growth 96h inconclusive (no result: Shiga inhibitor, Cycloheximide cs)
Cc1ccc(CNc2ccc3c(c2)OCO3)c(C)c1	Pf growth 48h inconclusive, Shiga inhibitor 90.7, Cycloheximide cs 43.9 (no result: AMA1 RON2 block, SARS PLP yeast, Pf growth 96h)
C#CCOc1ccc(C2C3=C(CC(C)(C)CC3=O)N(CC(=O)O)C3=C2C(=O)CC(C)(C)C3)cc1OC	Pf growth 96h inconclusive
Cc1nc(C(C)N(C)Cc2c(C(=O)N3CCCCC3)nc3c(C)cccn23)c(C)s1 (centres undefined)	Pf growth 48h inconclusive, Pf growth 96h 10µM
COc1cc(C2c3c(n[nH]c3C)C(=O)N2c2ccc(Br)cc2)ccc1O (centres undefined)	Cycloheximide cs 15
O=C(NCCCN1CCOCC1)C1Cc2c(ccc3ccccc23)O1 (centres undefined)	Pf growth 48h inconclusive
Cc1cccc(NC(=O)CN(C)C(C)C(=O)Nc2ccc(S(=O)(=O)N3CCCC3)cc2)c1C (centres undefined)	Pf growth 48h 13µM, Pf growth 96h inconclusive (no result: Shiga inhibitor, Cycloheximide cs)
CC(=O)Oc1ccc(N(c2ccccc2)S(=O)(=O)c2ccc(C)cc2)cc1	none
Cc1cc(=O)[nH]c(N2CCCNCC2)n1	Pf growth 48h 12µM
COc1ccc(OCC(=O)Nc2cc3oc4ccccc4c3cc2OC)cc1	none
C(#CC1CCCC1)c1ccc2c(c1)COc1c3ccccc3nn1-2	Shiga inhibitor 91, Cycloheximide cs 14
Cc1ccccc1OCCCCCNCCO	none (no result: Pf growth 96h)
Cc1nn2c(NCc3ccccn3)c3c(nc2c1-c1ccccc1)CCC3	Pf growth 48h inconclusive, Pf growth 96h 4.65µM
COc1ccc(-c2coc3cc(O)ccc3c2=O)cc1OC	Cycloheximide cs 34, Pf growth 96h inconclusive
COC(=O)c1ccc(COc2ccc3c(C)c(C)c(=O)oc3c2C)o1	Pf growth 48h inconclusive, Shiga inhibitor 65, Cycloheximide cs 15 (no result: Pf growth 96h)
FC(F)(F)c1ccc(CN2C[C@@H]3C(c4ccc(Cl)nc4)C4(c5ccccc5)CC3(C4)[C@H]2c2ccccc2)cc1 (some centres undefined)	Pf growth 48h 12µM, Pf growth 96h inconclusive
COCC(Cc1ccccc1)NC(=O)Cn1cc(C)c(=O)[nH]c1=O (centres undefined)	none (no result: Pf growth 48h, Shiga inhibitor, Cycloheximide cs, SARS PLP yeast, Pf growth 96h)
COc1cc2nc(C3CCC3)nc(N3CCN(c4ccccc4OC)CC3)c2cc1OC	Pf growth 48h 13.1µM, AMA1 RON2 block inconclusive, Pf growth 96h inconclusive
Cc1ccc(C(=O)CNc2cccc(Cl)c2)cc1	none
